Screening data deposited in PubChem by National Center for Advancing Translational Sciences (NCATS).
Shown are actives, neighbours in structure and some others; about 19% of the full set was active somewhere.
HT1080NT lethal: kills 2HG-producing HT-1080-NT fibrosarcoma cells; HT-1080-NT fibrosarcoma viability, CellTiter-Glo ATP luminescence, 48 h; Potency, µM (top dose mostly 46.1 µM), for inactives: at the top dose activity, negative = less viability, actives largely listed as cytotoxic; 360,000 tested, 1.6% active; AID 686970;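 note: NT is the 2HG producing partner of a matched IDH1 knockdown line; potency is the fitted concentration of half-maximal effect; 0% = DMSO-treated cells and -100% = media-only wells without cells; nearly all actives have a fitted effect of over 55% in size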
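Read-out is CellTiter-Glo luminescence after 10 minutes at room temperature, following 48 hours' compound treatment of HT-1080-NT cells (750 cells/well, RPMI, 5% FBS, 37 degrees C).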
IL1B secr inh: inflammasome signaling inhibition, IL-1 beta readout; THP-1 LPS/ATP IL-1B secretion, AlphaLISA, 16 h; hits give low values; activity change, % at 57.5 µM; 360,000 tested, 4.7% active; AID 743279; in the data active = activity change below about -50%; inconclusive = mostly about -30% to -49%
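THP-1 cells pretreated 1 hr with compounds (up to 57.5 uM final), then stimulated with LPS (250 ng/mL final) plus ATP (1.25 mM final); secreted IL-1B measured by AlphaLISA after 16 hr, decreased signal indicating inhibition.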
TDP1 cell CPT: DT40-hTDP1 cell growth loss with CPT | chicken DT40 Tdp1-/-;hTDP1 cells + 20 nM CPT, ATP luminescence, 48 h | Potency, µM (doses to about 46.2 µM), without a hit: top-dose activity change, negative = growth inhibition, most hits filed as inhibitors | 420,000 tested, 12% active | AID 686979; note: potency is the fitted concentration of half-maximal effect; nearly all actives have a fitted effect of over 55% in size
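Chicken DT40 Tdp1-/- cells complemented with human TDP1, 400 cells/well, exposed to compounds plus 20 nM camptothecin for at least 48 h at 37 C; viability read as ATP content by CellTiter-Glo luminescence.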
TDP1 cell noCPT: qHTS for Inhibitors of human tyrosyl-DNA phosphodiesterase 1 (TDP1): qHTS in cells in absence of CPT; DT40 Tdp1-/- hTDP1 cells, no CPT, ATP luminescence, 48 h; Potency, µM (highest dose often 46.2 µM), for inactives: at the top dose activity change, negative = growth inhibition, most hits filed as inhibitors; 420,000 tested, 15% active; AID 686978, 2013; note: potency is the fitted concentration of half-maximal effect; nearly all actives have a fitted effect of over 55% in size
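No-CPT arm: Tdp1-/-;hTDP1 DT40 cells (400/well) plus compounds, incubated ≥48 hr at 37 °C. Readout CellTiter-Glo luminescence.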
HT1080 IDH1KD tx: toxicity to HT-1080 IDH1 knockdown cells (counter line); HT-1080 IDH1 knockdown viability, ATP luminescence, 48 h; Potency, µM (titrated, usually from 46.1 µM), for the others: top-dose activity, negative = toxicity, actives largely listed as cytotoxic; 360,000 tested, 2% active; AID 686971;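 note: potency is the fitted concentration of half-maximal effect; 0% = DMSO wells and -100% = cell-free medium wells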
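CellTiter-Glo luminescence after 48 h compound exposure at 37 degrees C of IDH1-knockdown HT-1080 cells in 5% FBS RPMI. %Activity scaled between DMSO wells and cell-free media wells, with curves fitted and assigned curve classes.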
* = called active by the depositor; ? = inconclusive; nt = no result given; [ ] = dose if it differs, or a comment. Unless noted, calls come from the whole dose curve; as a rule, active = well fitted curve in the direction sought with a large enough effect; inconclusive = small, poorly fitted or top-dose-only effect, or another doubt; inactive = no such curve, though single readings can be large; an effect the other way counts as inactive or inconclusive. Unless noted, % is set by controls: 0 for no effect and ±100 for the full control effect.

SMILES	HT1080NT lethal	IL1B secr inh	TDP1 cell CPT	TDP1 cell noCPT	HT1080 IDH1KD tx
Cc1cc(F)ccc1NCc1ccccc1[N+](=O)[O-]	-11.0%	-7.9	-26.2%	-22.5%	-0.1%
CC(C)(C)OC(=O)NCCCC[C@H](NC(=O)c1nc[nH]c1C(=O)NC(c1ccccc1)c1ccccc1)C(=O)OC(C)(C)C	?	-6.8	14.6µM*	?	?
CCOC(=O)/C=c1\s/c(=C\c2c(OC)ccc3ccccc23)c(=O)n1CC(=O)NCC1CCCO1 (centres undefined)	10µM*	31.4	?	20.6µM*	7.94µM*
Cc1onc(-c2ccc3c(c2)OCO3)c1-c1ccc2[nH]ccc2c1	-21.1%	-57.5*	18.4µM*	16.4µM*	?
C[C@@H]1CN(Cc2ccc3c(c2)CN(C(=O)CCc2nc4ccc(F)cc4[nH]2)CCO3)C[C@H](C)O1	nt	nt	2.9%[9.04 µM]	-28.6%	nt
CCCOc1ccc(S(=O)(=O)N2CCOCC2)cc1[N+](=O)[O-]	2.3%	9.6	7.1%	-2.9%	-3.7%
COc1cc(NC(=O)c2ccc(C)cc2C)ccc1NC(=O)c1cccs1	14.7%	-63.0*	-7.0%	-17.3%	9.9%
CSc1nc(C=Nc2ccccc2Cl)c(O)n1Cc1cccc(Cl)c1	4.0%	13.1	2.4%	-1.5%	7.6%
O=C(CSc1nc(=O)n(Cc2cccnc2)c2c1CCC2)Nc1cccc(Cl)c1	nt	nt	-26.2%	?	nt
CC(C)(C)OC(=O)N1Cc2[nH]c3ccccc3c2C[C@@H]1C(=O)O	0.9%	14.6	-3.3%	7.0%	4.4%
O=C(c1cccc2ccccc12)C1CCCN(C(=O)CCc2cnccn2)C1 (centres undefined)	-6.2%	13.8	?	8.2µM*	-7.6%
CCOc1ccccc1NC(=O)c1cccc(NC(=O)c2ccco2)c1	?	5.4	1.46µM*	1.64µM*	2.31µM*
CCOC(=O)c1cc(-c2ccccc2)n(CCC(=O)NCCc2cccc(C)c2)c1C	nt	nt	16.4µM*	?	nt
COc1ccc(N2CCN(C(=O)c3cc(C)on3)CC2)cc1	14.8%	-16.5	2.4%	11.4%	8.5%
Cc1cc(C)cc(NC(=O)Cn2c(=O)oc3cc(S(=O)(=O)N4CCC(C)CC4)ccc32)c1	?	1.3	6.51µM*	14.6µM*	?
Cc1ccccc1C(=O)Nc1ccc2nc(SCC(=O)N3CCc4ccccc43)sc2c1	nt	nt	5.17µM*	3.66µM*	nt
CCC(C)NC(=O)Cn1c(=O)n(-c2ccc(C)cc2)c(=O)c2ccccc21 (centres undefined)	nt	nt	-4.1%	1.0%	nt
Cc1cc(/C=C/c2ccccc2)nc2ccccc12	nt	nt	?	10µM*	nt
CC1CCCN(C(=O)c2cccc(S(=O)(=O)N3CCCc4ccccc43)c2)C1 (centres undefined)	-1.6%	-14.6	10.3µM*	10.3µM*	-11.8%
CCc1ccccc1NC(=O)CN(c1ccccc1OC)S(=O)(=O)c1ccc(C)cc1	nt	nt	?	18.4µM*	nt
COc1ccccc1NC(=O)CSc1nc2c(oc3ccccc32)c(=O)n1Cc1ccco1	nt	nt	14.6µM*	?	nt
Clc1cc(-c2ccccc2)nc(-c2ccccc2)n1	-3.4%	-51.6*	?	-21.3%	-2.7%
COc1ccccc1Nc1ncnc2c1nc1n2CCCC1	nt	nt	7.31µM*	8.2µM*	nt
